Source: PubChem (University of Pittsburgh Molecular Library Screening Center)
This excerpt belongs to a sample that is enriched for hits.
HIV RNase H inh-1 = inhibitors of HIV-1 reverse transcriptase RNase H | 65,000 tested, 1.9% active | inhibition, % at 10 µM | AID 565 | RT-RNase H RNA/DNA duplex cleavage, fluorescence | P04585; in the data active = inhibition above about 50%
HIV RNase H inh-2 = confirmation of HIV-1 reverse transcriptase RNase H inhibitors; shares compounds with HIV RNase H inh-1; Recombinant RT RNase H, fluorescent RNA/DNA duplex cleavage; inhibition, % at 10 µM; 1,000 tested, 39% active; AID 651; in the data active = inhibition above about 48%
Large screens that a line does not name were inactive (follow-up assays come after a bar, where shown).

N#Cc1c(N)nc2c(c1-c1ccccc1)CCCC2	none
CCOC(=O)CSc1nc(N)c(C#N)c(-c2ccc(OCC)cc2)c1C#N	none
Cc1cc(C)n(-c2ccc(-n3ccnc3)nn2)n1	none
CCOC(=O)C1CCN(C(=O)C2CCN(S(=O)(=O)c3cccc4cccnc34)CC2)CC1	none
Cc1ccc(-c2cc(C(F)F)n3ncc(C(=O)NCc4ccco4)c3n2)cc1	HIV RNase H inh-1 70 | HIV RNase H inh-2 74
c1csc(CSc2nc3ccccc3s2)c1	none
Cc1cc(Nc2cccc(C)c2C)n2nc(C)nc2n1	none
COc1cccc(-c2n[nH]c(=S)n2Cc2ccco2)c1OC	none
CCOC(=O)c1nn(-c2ccccc2C)c(=O)c(C#N)c1C	none
O=C(Nc1nc(-c2ccncc2)cs1)c1ccco1	HIV RNase H inh-1 58.6 | HIV RNase H inh-2 55.7
COCc1nc2ccccc2n1CCOc1ccccc1OC	HIV RNase H inh-1 80.3 | HIV RNase H inh-2 inactive
NC(=O)C1(N2CCCCC2)CCN(S(=O)(=O)c2cc(Cl)ccc2Cl)CC1	none
COc1ccc2c(c1OC)C(=O)NC(C)=C(C(=O)OC(C)(C)C)C2O (stereo not given)	none
CCC1CCCCN1C(=O)Cn1c(=O)n(CCC(=O)NCc2ccco2)c(=O)c2sccc21 (stereo not given)	none
CC(=O)C(C(C)=O)c1c(Cl)c(O)c(O)c2c(C(=O)c3ccccc3)coc12	HIV RNase H inh-1 100 | HIV RNase H inh-2 64
O=S(=O)(c1cccs1)N1CCN(CC(O)COc2cc(Cl)ccc2Cl)CC1 (stereo not given)	none
CCc1cc2c(NCCC(=O)O)nc(C)nc2s1	none
Cc1cc(C)nc(SCC(=O)Nc2ccc(S(=O)(=O)Nc3onc(C)c3C)cc2)n1	none
Cn1c(Cc2csc(N)n2)nnc1SCC(=O)NCc1ccccc1	none
N#Cc1c(NC(=O)CSc2ncn[nH]2)sc2c1CCCCC2	none
Cc1cccc(OCC(=O)Nc2ccc(N3CCCC3)cc2)c1C	none
O=C(NCc1ccco1)c1nn(-c2ccccc2)c(=O)c2ccccc12	none
CCOC(=O)c1c(C)oc2c1c(C=NCc1ccccn1)c(O)c1ccccc12	none
CCCn1nnnc1SCC(=O)NCc1ccc2c(c1)OCO2	none
N#Cc1nc(-c2ccc(OCc3ccccc3)cc2)oc1NCc1cccnc1	none
CC(O)Cc1nsc(NC(=O)c2ccc(Br)o2)n1 (stereo not given)	none
Cc1cccc(OCc2nnc(SCC(=O)N3CCCC3)n2C)c1	none
Cc1csc(NC(=O)CSc2nnc(-c3ccc(S(=O)(=O)N4CCCC4)cc3)o2)n1	none
Cn1c(=O)c2c(nc(SCC(=O)NC3CCCCC3)n2C)n(C)c1=O	none
COc1ccc(OC)c(N2C(=O)C(Cl)=C(N3CCOCC3)C2=O)c1	none
CC(C)Oc1ccc(CSc2nnc3n(C)c(=O)c4c5c(sc4n23)CCCC5)cc1	none
O=C(NCC(=O)N(c1ccc(F)cc1)C(C(=O)NCC1CCCO1)c1ccccc1)c1ccco1 (stereo not given)	HIV RNase H inh-1 56.6 | HIV RNase H inh-2 inactive
O=C(CSc1ccc2nnc(-c3cccnc3)n2n1)NCC1CCCO1 (stereo not given)	none
CCCC(=O)Nc1cc(OC)c(NC(=O)NC2CCCCC2)cc1OC	HIV RNase H inh-1 53 | HIV RNase H inh-2 inactive
Cc1oc(C(=O)O)cc1CSCc1ccoc1C(=O)O	none
Cc1ccsc1C(C(=O)NC1CCCCC1)N(C(=O)c1csnn1)C1CC1 (stereo not given)	none
COC(=O)CN(c1ccc(F)cc1)S(=O)(=O)c1ccccc1	none
O=C1C(Cl)=C(N2CCOCC2)C(=O)N1CCc1ccccc1	none
CC(C)CCn1c(SCC(=O)OCn2nnc3ccccc3c2=O)nc2ccccc2c1=O	none
COC(=O)c1ccc(-c2sc3nc(N4CCOCC4)c4c(c3c2N)CCCC4)o1	none
CCOC(=O)C1CCN(C(=O)CSC2=NCCS2)CC1	none
COc1cc(Cl)ccc1NC(=O)COc1ccccc1C(=O)N1CCN(c2ccc(O)cc2)CC1	none
C/C(N)=C(/C#N)C(=O)CSc1nnc(Nc2cccc(C)c2C)s1	none
COc1ccc(N2CSC3=C(C#N)C(c4cc(OC)c(OC)cc4OC)CC(=O)N3C2)c(OC)c1 (stereo not given)	HIV RNase H inh-1 86.2 | HIV RNase H inh-2 72.6
CC(C)c1ccc(NC(=O)CSc2nc3c(c(=O)[nH]2)CCC3)cc1	none
Cc1cccc2cc(C#N)c(NCCNS(=O)(=O)c3ccc4c(c3)OCCO4)nc12	none
Cc1cccc(NC(=O)N2CCC(NC(=O)c3ccccc3C)CC2)c1	none
COc1ccc(C2c3c(oc4ccccc4c3=O)C(=O)N2c2ccccn2)cc1OC (stereo not given)	none
CCSc1nc2c(c(=O)[nH]c(=O)n2C)n1Cc1ccc(Cl)cc1	none
Cc1ccc(C(=O)NCCCN2CCOCC2)cc1N1CCCC1=O	none
COc1cc(C)nc(SCC(N)=O)n1	HIV RNase H inh-1 62 | HIV RNase H inh-2 inactive
CCCCC(CC)Cn1c2nc3ccccc3nc2c2c(=N)oc(C)nc21 (stereo not given)	HIV RNase H inh-1 68 | HIV RNase H inh-2 65
COc1cc(OC)c(NC(=O)CCc2nc(-c3cccs3)no2)cc1Cl	none
CCCc1nc2sc3c(SCC(=O)NCc4ccco4)ncnc3c2c2c1CCC2	none
C=CCn1c(N)c(C(=O)NCC2CCCO2)sc1=S (stereo not given)	none
CCCCOc1ccc(CNn2c(C)nc3ccccc3c2=O)cc1	none
COC(=O)N1CCN(c2ccc(Cl)c(Cl)c2)CC1	none
COc1ccc(N2CCN(C(=O)CC3NC4CCCCC4NC3=O)CC2)cc1 (stereo not given)	none
Cc1nc(N)nc(C)c1Cc1ccccc1	none
Cc1cccc(-n2ccnc2SCC(=O)Nc2nccs2)c1C	none
Cn1c(SCC(=O)Nc2nccs2)nnc1-c1ccncc1	none
COc1ccc(N2C(=O)c3ccc(NC(C)=O)cc3C2=O)cc1	none
CC1CCCN(c2nc3c(c(=O)[nH]c(=O)n3C)n2CCSc2ncccn2)C1 (stereo not given)	none
CCOC(=O)CCc1c(C)nc(SCC(=O)O)c(C#N)c1C	HIV RNase H inh-1 70 | HIV RNase H inh-2 inactive
CCn1c(=S)sc2nc(C)sc21	HIV RNase H inh-1 84 | HIV RNase H inh-2 inactive
Cc1cccc(Nc2n[nH]c(=S)s2)c1C	HIV RNase H inh-1 77 | HIV RNase H inh-2 85
CCOC(=O)c1sc(NC(=O)CSc2nc3c(cc2C#N)CCCCCC3)c(C#N)c1C	HIV RNase H inh-1 72.9 | HIV RNase H inh-2 inconclusive
Cc1noc(C)c1CSc1nnc2scc(-c3ccccc3)n12	HIV RNase H inh-1 63 | HIV RNase H inh-2 inactive
Cc1c(NC(=O)c2cc(-c3ccc4c(c3)OCO4)on2)c(=O)n(-c2ccccc2)n1C	none
O=C(Nc1nc(-c2cc3ccccc3oc2=O)cs1)c1ccco1	none
CCOc1ccc(C(=O)Nc2cc(=O)n(C)c(=O)n2C)cc1	none
CC1(C)Cc2c(C#N)c(N3CCN(C(=O)c4ccco4)CC3)nc(Cc3ccccc3)c2CO1	none
O=c1[nH]c(=O)n(Cc2ccccc2)c2nc(-c3ccco3)cc(C(F)(F)F)c12	none
Cc1cccc(N2CCN(S(=O)(=O)c3ccc4c(c3)n(C)c(=O)c(=O)n4C)CC2C)c1 (stereo not given)	HIV RNase H inh-1 56.8 | HIV RNase H inh-2 inconclusive
